# Shown is part of a subset that was picked to be rich in hits.
# mHTT-CaM PPI inh = disrupts binding of mutant huntingtin to calmodulin | AlphaScreen His-mHTT/GST-CaM binding, luminescence | inhibition, % at 15 µM | 3.6% of 190,000 active | P42858
# Pf apPOL inh = Pf-apPOL DNA polymerase inhibition. Recombinant Pf-apPOL, molecular beacon fluorescence, 1.5 h. inhibition, % at 10 µM. 0.25% of 210,000 active
# Hits are given with their value; . = inactive; / = not tested or not shown. Cut-off read from the data, not from the text of the source: active = inhibition above about 50%; inactive = the rest.
SMILES,mHTT-CaM PPI inh,Pf apPOL inh
Cc1ccc2c(c1)c1c3n2CCN(C(=O)CN2CCN(C(=O)c4ccco4)CC2)C3CCC1 (stereo unspecified),57,.
COc1ccc(-c2nnc(C)c(NCc3ccccc3)n2)cc1,.,.
O=C1C(N2CCOCC2)=CC(=NS(=O)(=O)c2ccccc2)c2ccccc21,72,.
NNc1nc(-c2ccccc2)cs1,58,.
CC1=C(C(=O)Nc2c(F)cccc2F)C(c2cccnc2)C2=C(CCCC2=O)N1 (stereo unspecified),.,.
CCCCSc1nc2c(c(C(F)(F)F)c1C#N)CC(C)CC2 (stereo unspecified),.,/
NS(=O)(=O)c1ccc(CNC(=O)Cc2csc(NC(=O)c3cccs3)n2)cc1,.,.
O=C1NC(=O)/C(=C/c2cc(Br)cc(Cl)c2O)S1,60,.
Cc1ccc(NC(=O)c2cc(Cl)c(Cl)cc2C(=O)O)cc1C,.,.
CC(C)N1C(=O)/C(=C\c2nc3ccccc3c(=O)n2-c2ccc([N+](=O)[O-])cc2)c2ccccc21,61,.
COCCN=C1Nc2ccccc2NC12CCCN(C(=O)Cc1ccsc1)C2 (stereo unspecified),98,.
O=C(Nc1ccc(F)cc1)c1csc(-c2ccc(N3CCCC3)nc2)n1,.,.
COc1ccc(-c2csc(-c3ccncc3)n2)cc1,/,.
O=C(O)c1ccc(S(=O)(=O)c2ccccc2)cc1,.,.
O=c1c2ccccc2n(Cc2cc(=O)n3ccccc3n2)c(=O)n1Cc1ccc2c(c1)OCO2,.,.
CC1CC(C)CN(Cc2c(O)ccc3c2OC(=Cc2cccs2)C3=O)C1 (stereo unspecified),.,.
Cc1ccccc1N1CCN(C(=O)c2sc(Nc3ccc(F)cn3)nc2C)CC1,100.1,.
CC(C)N1CCC(CNS(=O)(=O)c2cccnc2)CC1,.,.
Cc1ccc(N2NC(=O)/C(=C\c3ccc(Cl)cc3)C2=O)cc1Cl,.,.
Cc1nc(C(=O)NCc2cccs2)c(C)n1C1CCN(S(C)(=O)=O)CC1,.,.
Cn1cccc(C(=O)N2CCC3(CC2)OCCN3S(=O)(=O)c2ccccc2)c1=O,.,.
CCN(CCNC(=O)CN1N=C(c2ccc(Cl)cc2)CCC1=O)c1ccccc1,65.0,.
Cc1ccc(-c2csc(=Nc3ccc(F)cc3)n2CCO)cc1,63,.
CC(CCc1ccccc1)NC(=O)CN1C(=O)c2ccccc2C1=O (stereo unspecified),.,.
Cc1ccc(C(=O)O)cc1N=Cc1cc([N+](=O)[O-])cc([N+](=O)[O-])c1O,.,.
SMILES,mHTT-CaM PPI inh,Pf apPOL inh
COc1cc(C(CCN2CCOCC2)c2c(OC)cc(OC)c3c(C)cc(=O)oc23)cc(OC)c1OC (stereo unspecified),.,.
COc1cccc(N=Cc2cc([N+](=O)[O-])cc(OC)c2O)c1,76,.
CC=CC(=O)Oc1cc(C)[nH]c(=O)c1[N+](=O)[O-],.,.
COc1cc2c(cc1OC)CN(Cc1ccccc1Cl)CC2,.,.
O=C(O)c1cccc(N2C(=O)/C(=C/c3ccc([N+](=O)[O-])cc3)C=C2c2ccccc2)c1,.,.
Cc1ccc(C(=O)N2CCc3c(nc4cc(-c5ccccc5Cl)[nH]n4c3=O)C2)cn1,.,.
COc1ccccc1-c1nc(S(=O)(=O)c2ccc(C)cc2)c(N(C)C)o1,.,.
CCN1CCN(C2CCN(C(=O)c3ccc(C)cc3)CC2)C1=O,.,.
CSc1cccc(C(=O)N(CCn2cccn2)c2nc3c(Cl)cccc3s2)c1,100,.
COc1ccc(OC)c(-c2nnc(NC(=O)COc3ccc4ccccc4c3)s2)c1,.,.
O=C(c1cccs1)N1CCCC(c2ccnc(-c3ccccc3)n2)C1 (stereo unspecified),95.3,.
COc1cccc(CNC(=O)c2cc(-c3cccnc3)nc3ccccc23)c1,.,.
CCOC(=O)COc1ccc2c(=O)c(Oc3ccc(C(=O)OCC)cc3)coc2c1,.,.
COc1cc(/C=C2\C(=O)NN(c3ccc(F)c(Cl)c3)C2=O)ccc1O,.,.
CN(C)S(=O)(=O)Oc1cc2sc(=O)oc2cc1Cl,.,.
CCOc1cc(/C=C2/C(=O)ON=C2C)ccc1OCc1ccc(Br)cc1,.,.
O=C(Nc1ccccc1Br)C1CCCN(C(=O)c2ccccc2F)C1 (stereo unspecified),.,.
CC(C)c1ccc(NCCC(=O)c2ccc([N+](=O)[O-])cc2)cc1,56,.
CC(=O)Nc1ccc2cccc(O)c2n1,100,.
Cc1cc(O)c(CN2CCN(C)CC2)c2c1C(=O)C(=Cc1cc3cc(Br)ccc3o1)O2,.,.
C=CCOc1ccc(/C=C2/SC(=Nc3cccc(C(=O)O)c3)NC2=O)cc1OC,58,.
O=C(CCCCCCCC(=O)N/N=C/c1cc(Br)cs1)N/N=C/c1cc(Br)cs1,.,/
OC(CNCCc1ccccc1)c1ccccc1 (stereo unspecified),.,.
CCC(C)NC(=O)C1CCN(c2ncnc3c2nc2n3CCCCC2)CC1 (stereo unspecified),.,.
CCCNC(=O)c1cc(C)nc2ccc(F)cc12,100,.

# Compound activity from PubChem BioAssay.
